Compounds with a hit are over-represented: about 6.8% of the library has one in this group of screens.
KB-3-1 tox – kills parental KB-3-1 adenocarcinoma cells; Potency, µM (doses to about 46.1 µM), usual class: cytotoxic; AID 1347075; KB-3-1 viability, CellTiter-Glo ATP luminescence, 72 h; 1.4% of 400,000 active; further: on the % scale 0 is the no-effect control and ±100 the full control effect; nearly all actives have a fitted effect of over 60% in size
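Cytotoxicity measured as CellTiter-Glo luminescence after 72 h at 37 C. Compound titrations were pinned onto drug-naive KB-3-1 parental adenocarcinoma cells grown in DMEM with 10% FBS, and normalized data fitted to concentration-response curves.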
SW480 rereplic – inducers of DNA re-replication in SW480 colon cancer cells. 1.8% of 340,000 active. AID 624297. SW480 DNA re-replication, Hoechst DNA content imaging, 48 h. Potency, µM (titrated, usually from 46.1 µM), inactives show at the highest dose re-replication activation, hits mostly activators; further: % of control where 0% means no effect; nearly all actives have a fitted effect of over 55% in size
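Hoechst fluorescence of nuclei (405 nm excitation, 500-530 nm emission) measured by plate-scanning imager after 48 hr compound exposure at 37 C; re-replication scored as increased number of nuclei with elevated intensity.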
PINK1 modulator – PINK1 expression modulation | Potency, µM (highest dose often 76.6 µM), for the others: top-dose activation (PINK1 increase), most hits filed as activators | 0.2% of 410,000 active | PINK1 immunofluorescence, high-content cytometry, 24 h; active means well fitted activation curve with a large enough effect; inconclusive means small, poorly fitted or top-dose-only effect; cell line not stated here; further: % of control where 0% means no effect; nearly all actives have a fitted effect of over 65% in size
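A stable cell line was treated with compounds at 5 concentrations for 24 hours, with CCCP as control. PINK1 levels and mitochondrial localization were measured by immunofluorescence with mitochondrial, cell and nuclear markers after fixation, read by laser-scanning cytometry.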
KB-V1 MDR tox – kills drug-selected multidrug resistant KB-V1 cells. KB-V1 MDR cells viability, CellTiter-Glo, 72 h. AID 1347076. 3.4% of 400,000 active. Potency, µM (highest dose often 46.1 µM), hits mostly cytotoxic; further: on the % scale 0 is the no-effect control and ±100 the full control effect; nearly all actives have a fitted effect of over 60% in size
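Following 72 h at 37 degrees C with compound, KB-V1 cell viability was read by CellTiter-Glo luminescence, medium being phenol-red-free DMEM plus 10% FBS; concentration-response parameters came from normalized, curve-fitted qHTS data.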
PTAP TSG101 blk – blocks PTAP/TSG101 interaction to inhibit HIV-1 budding; Q99816; Fluorescence polarization, FITC-PTAP peptide / Tsg101 binding; Potency, µM (titrated, usually from 115 µM), without a hit: top-dose activity change, negative = inhibition, actives largely listed as inhibitors; 340,000 tested, under 10 active; active means well fitted inhibition curve with a large enough effect in the main read-out, with a control signal flat, not every such curve was filed as active; inconclusive means small, poorly fitted or top-dose-only effect, or effect the other way, or a change in a side signal; inactive means no such curve, though single readings can be large or run the other way; further: % of control where 0% means no effect
Target sequence (Q99816 whole entry, looked up): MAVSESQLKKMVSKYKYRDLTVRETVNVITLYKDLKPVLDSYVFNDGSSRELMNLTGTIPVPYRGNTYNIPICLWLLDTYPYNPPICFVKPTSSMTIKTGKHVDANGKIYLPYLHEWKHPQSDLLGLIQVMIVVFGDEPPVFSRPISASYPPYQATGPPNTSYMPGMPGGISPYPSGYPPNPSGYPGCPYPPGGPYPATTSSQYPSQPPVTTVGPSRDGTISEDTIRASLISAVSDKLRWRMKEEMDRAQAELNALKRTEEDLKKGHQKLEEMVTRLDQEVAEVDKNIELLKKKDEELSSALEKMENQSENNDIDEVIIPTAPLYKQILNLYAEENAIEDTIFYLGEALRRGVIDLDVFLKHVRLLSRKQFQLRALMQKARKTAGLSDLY
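Steps: Tsg101 binding domain dispensed (10 uM final), compounds pinned in DMSO, FITC-labeled PTAP-motif peptide added (50 nM final); after 20 min binding at room temperature, polarization measured.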
MCF10A rereplic – inducers of DNA re-replication in MCF 10A breast cells; MCF 10A DNA re-replication, Hoechst nuclear intensity, 48 h; Potency, µM (doses to about 46.1 µM), for the others: at the highest dose activity, positive = re-replication, usual class: activators; 2.9% of 350,000 active; further: % of control where 0% means no effect; nearly all actives have a fitted effect of over 50% in size
An asterisk follows results filed as active; i = inactive; ? = inconclusive; · = not tested or not shown; [ ] = remark or other dose. Unless noted, the call rests on the fitted dose curve; in most records, active means well fitted curve in the direction sought with a large enough effect; inconclusive means small, poorly fitted or top-dose-only effect, or another doubt; inactive means no such curve, though single readings can be large; an effect the other way counts as inactive or inconclusive. Potency means the concentration at half of the fitted maximal effect.

SMILES	KB-3-1 tox	SW480 rereplic	PINK1 modulator	KB-V1 MDR tox	PTAP TSG101 blk	MCF10A rereplic
CCOC(=O)C(=CNc1ccccc1Cl)C(=O)OCC	i	-3%	0%	i	-9%	1%
O=S(=O)(c1ccc2c(c1)CCCC2)N1CCN(c2nc(-c3cccs3)nc3ccccc23)CC1	?	·	-1%	i	·	·
O=C(NCCCN1CCOCC1)c1ccc(S(=O)(=O)Nc2ccccc2)cc1	i	1%	2%	i	-2%	?
COc1cc(=O)n2c(c1C(=O)NC(C)c1ccco1)CCN(CC=C(C)C)CC2 (stereo not given)	·	·	-1%	·	·	·
CCOc1cc(/C=N/NC(=O)c2cc(C)n(-c3ccc(F)cc3)c2C)ccc1O	?	-17%	2%	i	-3%	11%
CCC(CN(C)C)Oc1cc(NCc2ccccc2)c2ncn(C(C)C)c2c1 (stereo not given)	i	18µM*	3%	i	-4%	?
CC(C)(C)C(=O)NC(c1ccccc1)c1c(O)ccc2ccccc12 (stereo not given)	i	16%	?	i	-4%	24%
O=C1C(Cc2ccccc2)C(c2ccccc2)N1c1ccccc1 (stereo not given)	21µM*	11%	1%	18µM*	-3%	?
O=C(Cn1c(=O)c2sccc2n(CC(=O)Nc2ccc(Cl)cc2Cl)c1=O)NCCc1ccccc1	·	·	0%	·	·	·
Cc1ccccc1NCc1ccc(O)c2ncccc12	i	3%	11µM*	?	-1%	?
O=C(CCl)N1CCN(S(=O)(=O)c2ccc3c(c2)OCCCO3)CC1	?	?	-1%	i	-2%	4.1µM*
C=CCn1c(C)nnc1SCC(=O)Nc1ccc2c(c1)OCCO2	·	-4%	-2%	·	-3%	-5%
Cc1c(C(=O)Nc2nnc(C(F)(F)F)s2)oc2ccccc12	i	17%	12%[38.3 µM]	18µM*	·	?
Cc1ccccc1OCC(=O)NCC(=O)OCc1cccc2ccccc12	?	·	2%	?	·	·
O=[N+]([O-])c1cc(Cl)cc(/C=N\Nc2ccccn2)c1O	?	3.7µM*	1%	i	-3%	?
CCc1ccccc1NC(=O)c1cc(S(=O)(=O)N2CCCc3ccccc32)ccc1F	i	·	0%	i	·	·
COc1ccc(C(=O)NCCn2cc(SCC(=O)Nc3cc(C)on3)c3ccccc32)cc1OC	i	8%	0%	i	-7%	23%
COCCn1c(SCC(=O)Nc2sc(C)c(C)c2C#N)nnc1-c1ccc(OC)cc1	i	-4%	-4%[38.3 µM]	9.2µM*	-11%	13%
CCc1c(C)c2cc3c(c(C)c2oc1=O)OCN(CCc1ccc(OC)c(OC)c1)C3	i	·	-1%	?	·	·
Cc1ccc(Nc2c(-c3ccc(N4CCOCC4)cc3)nc3ncccn23)cc1C	i	23µM*	0%	i	-10%	?
COCCOC(=O)c1[nH]c2c(c1C)C(=O)CC(c1ccccc1)C2 (stereo not given)	0.92µM*	7.3µM*	16%	0.73µM*	-2%	5.8µM*
Fc1ccc(-c2nc3ccccn3c2NCc2ccc3c(c2)OCO3)cc1	i	?	0%	i	-3%	11µM*
O=C(O)CN1C2=NCCCN2c2ccccc21	i	?	-2%	i	-6%	-46%
O=C(c1ccc2c(=O)n(-c3ccccc3)c(=S)[nH]c2c1)N1CCN(c2ccccc2)CC1	i	-5%	2%	i	-2%	2%
CCOC(=O)c1ccc(NC(=O)c2cnc3c(-c4ccc(F)cc4)c(C)nn3c2C)cc1	i	·	1%	i	·	·
c1ccc(OCCOCCN2CCN(C(c3ccccc3)c3ccccc3)CC2)cc1	?	8.2µM*	?	?	-1%	?
N#C/C(=C\N1CCN(Cc2ccc3c(c2)OCO3)CC1)c1nc2ccccc2s1	?	?	?	21µM*	?	21µM*

Screens from PubChem.
